# Experimental data reported in PubChem BioAssay (NCATS).
# Results filed as inconclusive are left out. Active and inactive are the calls of the source. Unless noted, calls follow the shape of the dose curve; as a rule, active = well fitted curve in the direction sought with a large enough effect; inconclusive = small, poorly fitted or top-dose-only effect, or another doubt; inactive = no such curve, though single readings can be large; an effect the other way counts as inactive or inconclusive.
# Tests used:
# Furin (Homo sapiens) = Furin (Homo sapiens) (UniProt P09958); assay: Furin counterscreen qHTS for Zika virus inhibitors (AID 1347149); also: nearly all actives have a fitted effect of over 70% in size; also: potency is read from the fitted curve at half-maximal effect;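 as to activity change, negative = inhibition: purified recombinant full-length human furin enzyme at 5 nM; fluorescence gain from furin cutting a BOC-RVRR-AMC peptide substrate over 15 min; top concentration of the series differs between compounds; plate controls were no-inhibitor control for no effect and no-enzyme control for full effect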
# Method in brief: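 Counterscreen measures cleavage of 2 microM BOC-RVRR-AMC, below its ~15 microM Km, by 5 nM full-length human furin at pH 7.0 after a 15-min compound preincubation. Inhibition derives from the 15-min fluorescence increase at 37C.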
# [1] = ZIKV-mCherry secondary qHTS for Zika virus inhibitors (AID 1347158); also: top concentration of the series differs between compounds
# Method in brief: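 Read-out is percent infection: mCherry-positive Vero cells (nuclear-proximal intensity >450 RFU, 3 SD above negative controls) counted by high-content imaging of Hoechst-stained, PFA-fixed wells after 48-72 h with ZIKV-mCherry at MOI 1 and compound.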
# [2] = test system: Zika virus NS2B-NS3 protease (linked); assay: 384 well plate NINDS AMC confirmatory qHTS for Zika virus inhibitors (AID 1347163); also: nearly all actives have a fitted effect of over 50% in size; also: potency is read from the fitted curve at half-maximal effect;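 as to activity change, negative = inhibition: linked protease at 5 30 or 60 nM final depending on run; fluorescence of AMC released from Ac-VKTGKR-AMC peptide cleaved by the protease; top concentration of the series differs between compounds; 0% = no-inhibitor control and -100% = no-enzyme control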
# Method in brief: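 Enzyme (5, 30 or 60 nM final) first met test compounds for ~15 min. The AMC-tagged peptide Ac-VKTGKR-AMC followed at 30 microM. Fluorescence was then recorded at 25 min and scaled against no-enzyme and no-inhibitor wells.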
# [3] = test system: Zika virus NS2B-NS3 protease (linked construct); assay: 384 well plate NINDS Rhodamine confirmatory qHTS for Zika virus inhibitors (AID 1347164); also: potency is read from the fitted curve at half-maximal effect; nearly all actives have a fitted effect of over 65% in size
# Method in brief: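 Compounds are incubated about 15 minutes with linked protease (5, 30 or 60 nM final). Rhodamine 110-tagged Ac-LKRR substrate (10 microM final) is added and fluorescence measured after 25 minutes.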
# [4] = Tertiary RLuc qRT-PCR qHTS assay for Zika virus inhibitors (AID 1347169); also: top concentration of the series differs between compounds; % is scaled to controls: 0 for no effect and ±100 for the full control effect; nearly all actives have a fitted effect of over 55% in size
# Method in brief: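 Orthogonal cell-based infection assay using recombinant ZIKV-RLuc (Cambodian) in Vero cells; compound added prior to virus at MOI 1-2. Incubation lasts 48-72 hrs at 37 degrees C before live-cell Renilla substrate is added and luminescence measured.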
# [5] = Confirmatory screen GU Rhodamine qHTS for Zika virus inhibitors qHTS (AID 1347157);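 also: plate controls were no-inhibitor wells for no effect and no-enzyme wells for full effect; nearly all actives have a fitted effect of over 70% in size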
# Method in brief: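 Unlinked NS2B/NS3, 25 nM; Rhod110 peptide, 1.5 microM; compounds, up to 114 microM. Reaction run 15 min at RT in 10 mM Tris-HCl pH 8.0, 0.01% Tween 20; kinetic fluorescence change fitted with a 4-parameter Hill model.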
# [6] = molecular target: Cytochrome P450 2D6 (Homo sapiens) (UniProt P10635); assay: Cytochrome P450 family 2 subfamily D member 6 (CYP2D6) small molecule antagonists: luciferase biochemical (cell-free) qHTS assay (AID 1645840; active = well fitted curve in the direction sought with a large enough effect in the repeat runs; an effect the other way counts as inactive or inconclusive; also: potency is read from the fitted curve at half-maximal effect; nearly all actives have a fitted effect of over 55% in size)
# Method in brief: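 P450-Glo CYP2D6 system: proluciferin substrate converted by enzyme to luciferin, read by luminescence proportional to activity. Enzyme-substrate mix with compound 10 min at room temperature, then NADPH regeneration 1 h before detection reagent.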
# [7] = molecular target: Lysosomal acid glucosylceramidase (Homo sapiens) (UniProt P04062); assay: Glucocerebrosidase-p2 (AID 348; in the data active = potency below about 10 µM; also: potency is read from the fitted curve at half-maximal effect); settings: purified GBA, blue fluorogenic substrate, 40 min
# Method in brief: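 Normal human glucocerebrosidase (0.2 nM) with blue fluorogenic substrate (80 uM final) in citrate/phosphate pH 5.9 with 10mM sodium taurocholate, 0.01% tween-20; 40 min RT, NaOH/glycine stop; fluorescence Ex 365/Em 440; AC50 from a titration from 0.6 nM upwards.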
# [8] = AP1 Signaling Pathway (AID 357; active = well fitted curve in either direction with a large enough effect, not every such curve was filed as active;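 also: ME-180 reporter cells stimulated with EGF at its EC50 level; % is scaled to controls: 0 for no effect and ±100 for the full control effect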); settings: ME-180 AP-1-bla reporter, EGF-induced, beta-lactamase ratio, 5 h
# Method in brief: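 Modulation of EGF-driven AP-1 transcription was assessed with a beta-lactamase reporter in ME-180 cells. Compound and EC50 EGF were co-incubated 5 hours at 37 °C before 2.5-hour CCF4 loading at room temperature and dual-emission reading.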
# [9] = molecular target: Glucocorticoid receptor (Homo sapiens) (UniProt P04150); assay: GR-EFC Redistribution (AID 451; calls by dose curve; also: potency is read from the fitted curve at half-maximal effect); settings: CHO-K1 GR-EFC translocation, beta-gal luminescence, 2 h
# Method in brief: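 CHO-K1 cells stably expressing nuclear-localized β-gal enzyme acceptor and GR fused C-terminally to the enzyme donor fragment; ligand-driven nuclear translocation restores β-gal by complementation. Compounds titrated up to 46 uM final, 2 h at 37 °C; luminescence read.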
# [10] = molecular target: Mitogen-activated protein kinase 10 (Mus musculus) (UniProt Q61831); assay: JNK3 AlphaScreen Assay (AID 530; active = well fitted curve in either direction with a large enough effect, not every such curve was filed as active;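 also: kinase came from lysate of stimulated human HepG2 cells; signal reports phosphorylation of biotinylated GST-cJun 1-79 at Ser73 with 10 µM ATP; % is scaled to controls: 0 for no effect and ±100 for the full control effect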)
# Method in brief: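 Biotinylated GST-cJun(1-79) served as substrate for JNK3 in HepG2 lysates stimulated with IL-1beta and TNF-alpha. ATP was 10 uM final, pH 7.6. Ser73 phosphorylation was quantified by AlphaScreen (680 nm excitation).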
# [11] = molecular target: 3',5'-cyclic-AMP phosphodiesterase 4B (Homo sapiens) (UniProt Q07343); assay: qHTS Assay for Inhibitors of PDE-IV (AID 607; active = well fitted activation curve with a large enough effect in the main read-out, with a control signal flat, not every such curve was filed as active; also: % of control where 0% means no effect)
# Method in brief: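 ACTOne HEK293 cells carry a modified cAMP-gated CNG channel and express endogenous PDE4; plated 1000 cells/well, compounds up to 22.9 uM final. Membrane-potential dye fluorescence (ex 535/em 590) was read; parental cells received 10 uM forskolin + 100 uM RO 20-1724.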
# [12] = test system: Zika virus NS2B-NS3 protease; assay: Primary screen GU AMC qHTS for Zika virus inhibitors (AID 1347154); also: potency is read from the fitted curve at half-maximal effect; nearly all actives have a fitted effect of over 70% in size
# Method in brief: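 Unlinked Zika NS2B hydrophilic domain/NS3 protease domain noncovalent complex (25 nM final) in 10 mM Tris-HCl pH 8.0, 0.01% Tween 20, with AMC peptide substrate. Fluorescence (ex 340, em 450 nm) change over 15 min, room temperature; percent inhibition fitted to 4-parameter Hill equation.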
# [13] = Stat Signaling Pathway (AID 446; active = well fitted curve in either direction with a large enough effect, not every such curve was filed as active;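 also: ME-180 cervical cancer cells given 40 pM IL-6 alongside compound; SIE-controlled beta-lactamase reporter measured as 460/530 nm FRET emission ratio; % is scaled to controls: 0 for no effect and ±100 for the full control effect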); settings: ME-180 (cervical carcinoma) SIE beta-lactamase reporter, IL-6 stimulated, 5 h; at 17.2 µM (top of the series)
# Method in brief: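 Compound effects on IL-6-induced STAT reporter activity were measured in ME-180 cells. After overnight culture, cells were co-treated with 40 pM IL-6 for 5 hrs before beta-lactamase substrate loading at room temperature.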
# [14] = molecular target: Glucocorticoid receptor (Homo sapiens) (UniProt P04150); assay: GR-GFP Redistribution (AID 450;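 active = compounds whose dose series gives a full or clear partial fitted curve of increased nuclear translocation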; also: potency is read from the fitted curve at half-maximal effect); settings: U2OS GR-GFP nuclear translocation, laser cytometry, 2 h
# [15] = qHTS Assay for Lipid Storage Modulators (AID 1519; calls by dose curve; as to activity change, negative = inhibition: % is scaled to controls: 0 for no effect and ±100 for the full control effect); settings: Drosophila S3 cells, BODIPY lipid droplet/cell ratio, laser cytometry, cells loaded with oleic acid
# Method in brief: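 Cells seeded at 5,000 per well were treated with compounds over a concentration series and loaded with oleic acid (400 uM, as added). Lipid droplet fluorescence (488 nm excitation, 500-530 nm channel) was read by laser-scanning cytometry and normalized to 20 uM Triacsin C.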
# [16] = molecular target: Ubiquitin carboxyl-terminal hydrolase 1 (Homo sapiens) (UniProt O94782); assay: Inhibitors of USP1/UAF1: Pilot qHTS (AID 504865);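 also: rhodamine fluorescence freed from ubiquitin-rhodamine substrate followed over time; top concentration of the series differs between compounds; % is scaled to controls: 0 for no effect and ±100 for the full control effect; nearly all actives have a fitted effect of over 35% in size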
# Method in brief: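 Kinetic fluorescence assay: 1nM USP1/UAF1, 15 min compound preincubation, then 150nM Ub-Rho; 480/540 nm.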
# [17] = molecular target: Cytochrome P450 3A4 (Homo sapiens) (UniProt P08684); assay: qHTS Assay for Inhibitors and Substrates of Cytochrome P450 3A4 (AID 884); also: potency is read from the fitted curve at half-maximal effect; nearly all actives have a fitted effect of over 50% in size
# Method in brief: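 Luminescent readout of luciferin produced by CYP3A4 (20 nM) dealkylation of Luciferin-PPXE, 25 uM (its KM). NADPH-driven reaction ran 60 min at RT after 10 min compound preincubation; data scaled to 57 uM ketoconazole as 100% inhibition.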
# [18] = molecular target: Cytochrome P450 3A4 (Homo sapiens) (UniProt P08684); assay: qHTS Assay for Activators of Cytochrome P450 3A4 (AID 885); also: nearly all actives have a fitted effect of over 65% in size
# Method in brief: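 CYP3A4 activity: Luciferin-PPXE O-dealkylation, 25uM substrate, 200mM KPO4, RT throughout. Read-out is luciferase luminescence; higher values reflect activation.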
# [19] = Confirmation and Secondary Assay for Modulators of Hemoglobin Beta Chain Splicing at IVS2 654 locus (AID 910);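 also: per-well total GFP intensity by laser scanning cytometry after 2-day treatment; % of control where 0% means no effect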
# Method in brief: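 HeLa cells stably carrying EGFP interrupted by mutant beta-globin IVS2-654 intron (CMV-driven) were treated with compound for 2 days at 37C; corrected splicing was scored as total peak GFP intensity per well (488 nm excitation, 500-520 nm emission).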
# [20] = Confirmation and Secondary Assay for Modulators of Hemoglobin Beta Chain Splicing at IVS2 705 locus (AID 930);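 also: HeLa cells stably expressing the EGFP-705 splicing reporter; GFP fluorescence per well restored by corrected splicing of the IVS2-705 intron in EGFP; % of control where 0% means no effect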
# Method in brief: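 Fluorescence gain (488 nm laser, 500-520 nm PMT) reflects restored correct splicing of a mutant IVS2-705 intron inside EGFP in stably transfected HeLa cells after 2-day compound treatment.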
# [21] = measured here: cell count channel max response
# [22] = measured here: lipid channel max response
# Chain of Furin (Homo sapiens) (P09958 whole entry, looked up): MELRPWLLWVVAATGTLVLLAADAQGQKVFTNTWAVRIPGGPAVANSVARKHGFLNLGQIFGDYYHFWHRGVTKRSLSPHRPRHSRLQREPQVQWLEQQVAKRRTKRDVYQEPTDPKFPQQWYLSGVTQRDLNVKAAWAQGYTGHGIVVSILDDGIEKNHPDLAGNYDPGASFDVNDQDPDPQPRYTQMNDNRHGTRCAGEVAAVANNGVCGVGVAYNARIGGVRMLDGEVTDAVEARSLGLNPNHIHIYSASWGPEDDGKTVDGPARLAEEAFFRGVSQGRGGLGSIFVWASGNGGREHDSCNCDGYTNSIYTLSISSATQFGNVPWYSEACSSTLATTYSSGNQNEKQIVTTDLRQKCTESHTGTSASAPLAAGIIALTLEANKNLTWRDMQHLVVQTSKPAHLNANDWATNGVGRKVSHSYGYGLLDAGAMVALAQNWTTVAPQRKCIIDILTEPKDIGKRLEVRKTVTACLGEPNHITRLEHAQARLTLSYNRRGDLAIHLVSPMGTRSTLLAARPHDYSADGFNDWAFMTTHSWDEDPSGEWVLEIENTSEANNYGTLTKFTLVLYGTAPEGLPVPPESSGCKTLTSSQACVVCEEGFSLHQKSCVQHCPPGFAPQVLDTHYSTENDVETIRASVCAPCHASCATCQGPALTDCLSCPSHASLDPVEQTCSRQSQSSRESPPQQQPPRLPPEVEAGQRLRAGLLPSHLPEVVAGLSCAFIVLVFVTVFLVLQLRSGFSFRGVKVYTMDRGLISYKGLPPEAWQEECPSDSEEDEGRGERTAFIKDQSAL
# Chain of Cytochrome P450 3A4 (Homo sapiens) (P08684 whole entry, looked up): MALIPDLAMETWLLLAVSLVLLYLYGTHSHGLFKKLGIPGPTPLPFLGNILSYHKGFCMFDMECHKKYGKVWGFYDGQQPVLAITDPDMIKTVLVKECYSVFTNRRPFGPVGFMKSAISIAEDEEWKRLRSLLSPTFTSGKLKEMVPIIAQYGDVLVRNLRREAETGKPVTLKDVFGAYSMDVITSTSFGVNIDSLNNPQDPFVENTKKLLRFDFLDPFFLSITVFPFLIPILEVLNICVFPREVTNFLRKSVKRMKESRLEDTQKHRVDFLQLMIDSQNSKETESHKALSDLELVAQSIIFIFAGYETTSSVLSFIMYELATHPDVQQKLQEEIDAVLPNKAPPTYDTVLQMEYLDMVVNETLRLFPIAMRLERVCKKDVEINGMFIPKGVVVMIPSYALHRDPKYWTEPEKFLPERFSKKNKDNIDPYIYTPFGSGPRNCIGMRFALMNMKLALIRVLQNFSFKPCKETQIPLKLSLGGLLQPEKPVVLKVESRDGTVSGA
# Chain of 3',5'-cyclic-AMP phosphodiesterase 4B (Homo sapiens) (Q07343 whole entry, looked up): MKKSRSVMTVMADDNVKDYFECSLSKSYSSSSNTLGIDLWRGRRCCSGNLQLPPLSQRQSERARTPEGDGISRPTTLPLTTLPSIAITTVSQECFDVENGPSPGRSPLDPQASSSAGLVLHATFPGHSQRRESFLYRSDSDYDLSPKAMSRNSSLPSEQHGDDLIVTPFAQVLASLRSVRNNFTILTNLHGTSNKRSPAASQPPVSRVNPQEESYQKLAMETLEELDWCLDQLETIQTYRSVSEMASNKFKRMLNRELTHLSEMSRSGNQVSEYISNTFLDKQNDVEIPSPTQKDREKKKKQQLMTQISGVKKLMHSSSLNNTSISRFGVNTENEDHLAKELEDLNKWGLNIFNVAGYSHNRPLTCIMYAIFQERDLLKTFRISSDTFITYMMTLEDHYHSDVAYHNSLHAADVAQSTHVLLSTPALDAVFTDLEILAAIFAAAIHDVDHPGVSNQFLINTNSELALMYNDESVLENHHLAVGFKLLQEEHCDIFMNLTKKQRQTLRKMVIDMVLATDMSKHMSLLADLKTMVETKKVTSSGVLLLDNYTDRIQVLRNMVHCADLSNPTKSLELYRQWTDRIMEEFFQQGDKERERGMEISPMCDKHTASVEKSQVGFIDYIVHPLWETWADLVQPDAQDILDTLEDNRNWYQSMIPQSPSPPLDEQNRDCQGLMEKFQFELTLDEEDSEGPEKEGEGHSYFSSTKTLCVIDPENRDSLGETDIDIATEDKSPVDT
# Chain of Glucocorticoid receptor (Homo sapiens) (P04150 whole entry, looked up, the tested form may be a part): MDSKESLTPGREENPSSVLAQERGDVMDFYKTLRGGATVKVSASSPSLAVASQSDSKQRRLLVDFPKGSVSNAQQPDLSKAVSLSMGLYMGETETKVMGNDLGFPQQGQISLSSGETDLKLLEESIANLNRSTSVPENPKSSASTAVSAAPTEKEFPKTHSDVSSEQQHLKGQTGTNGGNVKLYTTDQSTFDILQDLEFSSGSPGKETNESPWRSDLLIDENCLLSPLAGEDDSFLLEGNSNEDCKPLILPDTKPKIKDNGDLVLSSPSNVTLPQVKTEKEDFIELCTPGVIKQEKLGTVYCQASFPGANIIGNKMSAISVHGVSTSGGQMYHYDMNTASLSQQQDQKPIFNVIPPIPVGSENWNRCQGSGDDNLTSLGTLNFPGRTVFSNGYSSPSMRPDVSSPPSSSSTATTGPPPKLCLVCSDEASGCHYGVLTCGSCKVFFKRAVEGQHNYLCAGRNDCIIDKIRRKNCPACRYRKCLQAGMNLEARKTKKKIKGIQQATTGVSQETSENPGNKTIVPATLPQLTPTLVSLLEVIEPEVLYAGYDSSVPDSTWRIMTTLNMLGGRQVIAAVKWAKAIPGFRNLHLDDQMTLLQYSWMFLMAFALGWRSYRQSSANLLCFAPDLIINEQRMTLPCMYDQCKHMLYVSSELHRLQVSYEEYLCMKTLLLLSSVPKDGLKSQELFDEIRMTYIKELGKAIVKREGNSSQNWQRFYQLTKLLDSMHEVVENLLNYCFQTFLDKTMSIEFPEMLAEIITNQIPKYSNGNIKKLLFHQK
# Chain of Ubiquitin carboxyl-terminal hydrolase 1 (Homo sapiens) (O94782 whole entry, looked up): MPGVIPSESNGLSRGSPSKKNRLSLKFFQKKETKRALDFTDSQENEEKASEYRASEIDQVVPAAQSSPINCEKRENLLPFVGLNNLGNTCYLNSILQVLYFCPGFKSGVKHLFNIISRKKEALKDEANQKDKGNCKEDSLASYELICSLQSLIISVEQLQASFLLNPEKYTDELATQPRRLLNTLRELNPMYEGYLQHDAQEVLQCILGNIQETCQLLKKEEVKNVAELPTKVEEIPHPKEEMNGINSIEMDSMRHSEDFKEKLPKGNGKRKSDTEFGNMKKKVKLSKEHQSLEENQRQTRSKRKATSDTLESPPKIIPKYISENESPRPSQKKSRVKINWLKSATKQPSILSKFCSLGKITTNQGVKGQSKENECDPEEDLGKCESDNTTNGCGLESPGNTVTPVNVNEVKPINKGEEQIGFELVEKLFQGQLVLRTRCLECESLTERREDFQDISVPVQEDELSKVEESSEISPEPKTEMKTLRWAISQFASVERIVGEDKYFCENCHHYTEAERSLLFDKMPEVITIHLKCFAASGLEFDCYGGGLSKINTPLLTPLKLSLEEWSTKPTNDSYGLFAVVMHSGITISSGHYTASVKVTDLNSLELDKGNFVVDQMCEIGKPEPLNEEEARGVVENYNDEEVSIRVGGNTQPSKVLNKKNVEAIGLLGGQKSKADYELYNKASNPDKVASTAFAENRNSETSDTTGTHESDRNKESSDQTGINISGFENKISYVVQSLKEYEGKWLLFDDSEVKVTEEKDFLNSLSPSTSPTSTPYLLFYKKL
# Chain of Cytochrome P450 2D6 (Homo sapiens) (P10635 whole entry, looked up): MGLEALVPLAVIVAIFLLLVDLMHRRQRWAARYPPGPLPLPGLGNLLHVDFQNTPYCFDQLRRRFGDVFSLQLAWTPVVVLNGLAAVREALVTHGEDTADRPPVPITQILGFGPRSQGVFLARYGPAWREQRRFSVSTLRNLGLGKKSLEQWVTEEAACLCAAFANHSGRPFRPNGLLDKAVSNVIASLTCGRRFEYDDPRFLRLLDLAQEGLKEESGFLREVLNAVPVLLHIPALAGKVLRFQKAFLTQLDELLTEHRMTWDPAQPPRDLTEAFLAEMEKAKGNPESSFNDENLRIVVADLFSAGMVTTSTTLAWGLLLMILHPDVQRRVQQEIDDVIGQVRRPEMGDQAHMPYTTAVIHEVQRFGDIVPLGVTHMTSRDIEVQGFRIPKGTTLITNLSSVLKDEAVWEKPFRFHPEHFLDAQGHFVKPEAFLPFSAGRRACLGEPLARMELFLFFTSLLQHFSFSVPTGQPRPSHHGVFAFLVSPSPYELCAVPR
# Chain of Lysosomal acid glucosylceramidase (Homo sapiens) (P04062 whole entry, looked up): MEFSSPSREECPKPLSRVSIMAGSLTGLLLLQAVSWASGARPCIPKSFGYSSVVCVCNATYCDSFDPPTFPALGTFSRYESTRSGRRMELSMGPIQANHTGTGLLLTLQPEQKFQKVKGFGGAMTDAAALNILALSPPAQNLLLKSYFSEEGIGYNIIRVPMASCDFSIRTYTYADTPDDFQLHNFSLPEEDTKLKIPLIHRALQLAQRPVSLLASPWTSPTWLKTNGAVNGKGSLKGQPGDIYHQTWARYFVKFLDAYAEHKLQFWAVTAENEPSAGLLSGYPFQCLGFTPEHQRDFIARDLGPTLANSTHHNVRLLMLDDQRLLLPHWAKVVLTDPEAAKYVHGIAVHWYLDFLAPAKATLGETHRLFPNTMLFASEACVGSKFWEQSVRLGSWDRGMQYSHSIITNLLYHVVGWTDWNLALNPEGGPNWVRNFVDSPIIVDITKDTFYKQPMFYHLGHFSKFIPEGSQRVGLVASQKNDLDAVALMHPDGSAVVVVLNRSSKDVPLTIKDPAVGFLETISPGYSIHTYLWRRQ
smiles,measurement,setting,value
Cc1cccc(C)c1-n1c(SCC(=O)Nc2ccc(C(=O)O)cc2)nnc1-c1cccc([S+](=O)([O-])N2CCCC2)c1,Potency,Furin (Homo sapiens),inactive
same,Potency,[1],inactive
same,Potency,[2],70.8 µM (active)
same,Potency,[3],89.1 µM (active)
same,Potency,[4],inactive
O=C(O)c1cccc(-c2ccc(OC(F)(F)F)cc2)c1,Potency,Furin (Homo sapiens),inactive
same,Potency,[1],inactive
same,Potency,[2],inactive
same,Potency,[4],inactive
COc1ccc(Nc2nnc(-c3ccc(C)c(S(=O)(=O)NCc4nc5ccccc5[nH]4)c3)c3ccccc23)cc1,Potency,Furin (Homo sapiens),inactive
same,Potency,[5],inactive
same,Potency,[6],4.25 µM (active)
COC(=O)c1ccc(NC(=O)CSc2ncc3c(n2)-c2cc(Cl)ccc2N(Cc2ccccc2)S3(=O)=O)cc1,Potency,Furin (Homo sapiens),83.5 µM (active)
same,Potency,[1],inactive
same,Potency,[2],inactive
Cc1c2ccccc2c(CSC(=N)N)c2ccccc12,Potency,[7],1.39 µM (active)
same,"activity change, negative = inhibition",[8]; at 7.69 µM (top of the series),-16.8% (inactive)
same,Potency,[9],> 9.22 µM (inactive)
same,"activity change, negative = inhibition",[10],27.8% [at 11.4 µM] (inactive)
same,Potency,[11],inactive
same,Potency,[12],21.2 µM (active)
CC[C@@H]1O[C@]2(C=C[C@@H]1C)C[C@H]1C[C@H](CC=C(C)[C@@H](O[C@@H]3C[C@H](OC)[C@H](O[C@@H]4C[C@H](OC)[C@H](O)[C@H](C)O4)[C@H](C)O3)[C@@H](C)C=CC=C3CO[C@@H]4[C@@H](O)C(C)=C[C@@H](C(=O)O1)[C@]34O)O2,"activity change, negative = inhibition",[8]; at 17.2 µM (top of the series),6.2% (inactive)
same,"activity, negative = inhibition",[13],-5.99% (inactive)
same,Potency,[14],> 20.6 µM (inactive)
same,Potency,[10],inactive
same,Potency,[11],inactive
same,"activity change, negative = inhibition",[15]; at 25.7 µM (top of the series),-16.6% (inactive)
same,max response,[15]; [21],-4.3%
same,max response,[15]; [22],-18.8%
same,Potency,[16],inactive
O=C1C=CC(=O)c2c(O)c(Cl)c(Cl)c(O)c21,Potency,[17],31.6 µM (active)
same,Potency,[18],inactive
same,outcome,[19],inactive
same,outcome,[20],inactive
same,"activity change, negative = inhibition",[15]; at 57.5 µM (top of the series),5.17% (inactive)
same,max response,[15]; [21],0.303%
same,max response,[15]; [22],7.95%
